The assay deals with V-C8 (BRCA2-deficient hamster cells). Put plainly: normalised cell viability (fraction of plate median); higher = more viable cells (less toxic). The following applies: 5 µM. In short, it runs like this:
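In two screens, library drugs at 5 μM were given for 3 days (screen 1) or 6 days (screen 2) to hamster V-C8 cells without BRCA2 and V-C8 cells with BRCA2 restored, seeded 24 h earlier in 96-well plates. A resazurin assay gave the cell viability readout, expressed as modified robust per cent of sample against the plate median, with triplicate wells averaged.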

Where a name gives a salt, the structure may show the parent alone. ± gives the standard deviation of the averaged measurements. The full ranking holds about 1,300 compounds; the median of “normalised cell viability” is about 1, and the lowest 2% start at about 0.14. This is one part of a sample in which the lowest values are shown more often than they occur.

As to `C=C[C@H]1CN2CC[C@H]1C[C@@H]2[C@@H](O)c1ccnc2ccc(OC)cc12` [Quinidine hydrochloride monohydrate], the normalised cell viability is, setting by setting: (treatment time: 3 days) 0.997 ± 0.0082; (treatment time: 6 days) 0.876 ± 0.16.

As for `COCCOC(=O)C1=C(C)NC(C)=C(C(=O)OC/C=C/c2ccccc2)C1c1cccc([N+](=O)[O-])c1` (configuration not stated) [Cilnidipine], the normalised cell viability runs as follows: (treatment time: 3 days) 0.98 ± 0.03; (treatment time: 6 days) 1.01 ± 0.015.

For the molecule `COC(=O)Nc1nc2cc(Sc3ccccc3)ccc2[nH]1` [Fenbendazole], the normalised cell viability (treatment time: 3 days) came to 0.187 ± 0.0098 and the normalised cell viability (treatment time: 6 days) turned out to be 0.181 ± 0.013.

With `CCCCNc1c(C(=O)OCC)c(C)nc2c1cnn2CC` [Tracazolate hydrochloride], the normalised cell viability came to 0.947 ± 0.034 (treatment time: 3 days) and 1.03 ± 0.013 (treatment time: 6 days).

As for `O=C(CCCCC(=O)Nc1c(I)cc(I)c(C(=O)O)c1I)Nc1c(I)cc(I)c(C(=O)O)c1I` [Iodipamide], the normalised cell viability by setting is: (treatment time: 3 days) 1.03 ± 0.06; (treatment time: 6 days) 0.972 ± 0.029.

For `Cc1c(Nc2ncccc2C(=O)O)cccc1C(F)(F)F` [Flunixin meglumine], the normalised cell viability (treatment time: 3 days) amounted to 1.1 ± 0.11 and the normalised cell viability (treatment time: 6 days) came to 1.03 ± 0.037.

For the molecule `C#CCN(C)CCCOc1ccc(Cl)cc1Cl` [Clorgyline hydrochloride], the normalised cell viability (treatment time: 3 days) worked out at 1.11 ± 0.063 and the normalised cell viability (treatment time: 6 days) was 1.019 ± 0.0054.

On to `CCN(CCO)CCCC(C)Nc1ccnc2cc(Cl)ccc12` (configuration not stated) [Hydroxychloroquine sulfate], for which the normalised cell viability reads like this: (treatment time: 3 days) 0.365 ± 0.05; (treatment time: 6 days) 0.524 ± 0.048.

Regarding `CC(C)(C)NC[C@H](O)COc1nsnc1N1CCOCC1` [Timolol maleate salt], the normalised cell viability worked out at 1.01 ± 0.022 (treatment time: 3 days) and 1.07 ± 0.065 (treatment time: 6 days).

Turning to `Cc1ccc2c(c1)c1c3n2CCNC3CCC1` (configuration not stated) [Pirlindole mesylate], the normalised cell viability reads like this: (treatment time: 3 days) 0.904 ± 0.084; (treatment time: 6 days) 0.9725 ± 0.0077.

For the molecule `NC[C@@H]1O[C@@H](O[C@H]2[C@H](O)[C@@H](O[C@H]3O[C@H](CO)[C@@H](O)[C@H](N)[C@H]3O)[C@H](N)C[C@@H]2N)[C@@H](O)[C@H](O)[C@H]1O` [Kanamycin A sulfate], the normalised cell viability reads like this: (treatment time: 3 days) 0.965 ± 0.052; (treatment time: 6 days) 1.04 ± 0.02.

On to `Clc1ccc(CCC(Cn2ccnc2)Sc2c(Cl)cccc2Cl)cc1` (configuration not stated) [Butoconazole nitrate], for which the normalised cell viability (treatment time: 3 days) stood at 0.839 ± 0.015 and the normalised cell viability (treatment time: 6 days) was 0.801 ± 0.028.

With `CS(=O)(=O)c1ccc(C2=C(c3ccccc3)C(=O)OC2)cc1` [Rofecoxib], the normalised cell viability turned out to be 1.02 ± 0.065 (treatment time: 3 days) and 1.02 ± 0.016 (treatment time: 6 days).

Consider `CC(C)(C)C(=O)OCOC(=O)[C@@H]1N2C(=O)[C@@H](NC(=O)[C@H](N)c3ccccc3)[C@H]2SC1(C)C` [Pivampicillin], for which the normalised cell viability runs as follows: (treatment time: 3 days) 1.02 ± 0.075; (treatment time: 6 days) 1.01 ± 0.1.

Regarding `CCN(CC)C(=O)Nc1ccc(OCC(O)CNC(C)(C)C)c(C(C)=O)c1` (configuration not stated) [Celiprolol HCl], the normalised cell viability by setting is: (treatment time: 3 days) 1.13 ± 0.12; (treatment time: 6 days) 0.988 ± 0.031.

In the case of `COc1cccc2c1C(=O)c1c(O)c3c(c(O)c1C2=O)C[C@@](O)(C(=O)CO)C[C@@H]3O[C@H]1C[C@H](N)[C@@H](O)[C@H](C)O1` [Epirubicin hydrochloride], the normalised cell viability reads like this: (treatment time: 3 days) 0.123 ± 0.013; (treatment time: 6 days) 0.163 ± 0.016.

For `COC(=O)Nc1nc2cc(C(=O)c3cccs3)ccc2[nH]1` [Nocodazole], the normalised cell viability is, setting by setting: (treatment time: 3 days) 0.147 ± 0.0062; (treatment time: 6 days) 0.128 ± 0.004.

On to `COc1c(O[C@@H]2O[C@H](CO)[C@@H](O)[C@H](O)[C@H]2O)cc2c(c1OC)-c1ccc(SC)c(=O)cc1[C@@H](NC(C)=O)CC2` [Thiocolchicoside], for which the normalised cell viability reads like this: (treatment time: 3 days) 1.22 ± 0.36; (treatment time: 6 days) 0.97 ± 0.017.

With `O=C(O)Cc1cc(I)c(Oc2ccc(O)c(I)c2)c(I)c1` [Tiratricol, 3,3',5-triiodothyroacetic acid], the normalised cell viability (treatment time: 3 days) turned out to be 0.981 ± 0.023 and the normalised cell viability (treatment time: 6 days) was 1.03 ± 0.032.

For the molecule `COc1cc2c(cc1OC)C(=O)C(CC1CCN(Cc3ccccc3)CC1)C2` (configuration not stated) [Donepezil hydrochloride], the normalised cell viability came to 0.957 ± 0.087 (treatment time: 3 days) and 0.983 ± 0.011 (treatment time: 6 days).

Turning to `COc1cccc2c1C(=O)c1c(O)c3c(c(O)c1C2=O)C[C@@](O)(C(C)=O)C[C@@H]3O[C@H]1C[C@H](N)[C@H](O)[C@H](C)O1` [Daunorubicin hydrochloride], the normalised cell viability by setting is: (treatment time: 3 days) 0.141 ± 0.011; (treatment time: 6 days) 0.124 ± 0.0055.

Regarding `C=CC1=C(C(=O)O)N2C(=O)[C@@H](NC(=O)/C(=N\O)c3csc(N)n3)[C@H]2SC1` [Cefdinir], the normalised cell viability runs as follows: (treatment time: 3 days) 1.016 ± 0.0043; (treatment time: 6 days) 1.01 ± 0.06.

`Nc1nc(=O)[nH]cc1F` [Flucytosine] gave a normalised cell viability (treatment time: 3 days) of 1.06 ± 0.02 and a normalised cell viability (treatment time: 6 days) of 0.987 ± 0.025.

`C#C[C@]1(O)CC[C@H]2[C@@H]3CCC4=CCCC[C@@H]4[C@H]3CC[C@@]21C` [Lynestrenol]: the normalised cell viability reads like this: (treatment time: 3 days) 1.1 ± 0.046; (treatment time: 6 days) 1.12 ± 0.063.

On to `Nc1nc(=O)c2c([nH]1)NC[C@@H](CNc1ccc(C(=O)N[C@@H](CCC(=O)O)C(=O)O)cc1)N2C=O` [Folinic acid calcium salt], for which the normalised cell viability reads like this: (treatment time: 3 days) 1.05 ± 0.036; (treatment time: 6 days) 1.11 ± 0.06.

In turn, `COC(=O)Nc1nc2cc(C(=O)c3ccccc3)ccc2[nH]1` [Mebendazole] had a normalised cell viability (treatment time: 3 days) of 0.164 ± 0.0056 and a normalised cell viability (treatment time: 6 days) of 0.13 ± 0.0086.

`C=C(NC(=O)C(=C)NC(=O)c1csc(C2=N[C@@H]3c4csc(n4)[C@H]4NC(=O)c5csc(n5)[C@H]([C@](C)(O)[C@@H](C)O)NC(=O)[C@H]5CSC(=N5)/C(=C/C)NC(=O)[C@H]([C@@H](C)O)NC(=O)c5csc(n5)[C@]3(CC2)NC(=O)[C@H](C)NC(=O)C(=C)NC(=O)[C@H](C)NC(=O)[C@H]([C@@H](C)CC)N[C@@H]2C=Cc3c([C@H](C)O)cc(nc3[C@H]2O)C(=O)O[C@@H]4C)n1)C(N)=O` [Thiostrepton] returned a normalised cell viability (treatment time: 3 days) of 0.14 ± 0.011 and a normalised cell viability (treatment time: 6 days) of 0.126 ± 0.0091.

On to `c1ccc([C@H]2CN3CCSC3=N2)cc1` [Levamisole hydrochloride], for which the normalised cell viability reads like this: (treatment time: 3 days) 1.03 ± 0.02; (treatment time: 6 days) 1.02 ± 0.032.

Turning to `CC(C)(S)[C@@H](N)C(=O)O` [Penicillamine], the normalised cell viability reads like this: (treatment time: 3 days) 0.964 ± 0.074; (treatment time: 6 days) 1.04 ± 0.097.

For the molecule `Clc1ccc(COC(Cn2ccnc2)c2ccc(Cl)cc2Cl)cc1` (configuration not stated) [Econazole nitrate], the normalised cell viability was 0.938 ± 0.028 (treatment time: 3 days) and 0.98 ± 0.023 (treatment time: 6 days).

`c1ccc(-c2ccc(C(c3ccccc3)n3ccnc3)cc2)cc1` (configuration not stated) [Bifonazole]: the normalised cell viability is, setting by setting: (treatment time: 3 days) 0.878 ± 0.032; (treatment time: 6 days) 0.74 ± 0.06.

The values above are taken from the supplement of paper PMC6609913.
